# Measurements: PubChem BioAssay (Tox21)
# Inconclusive results are not listed. The source made the active and inactive calls. The call rests on the fitted dose curve.
# Assay: qHTS assay to identify small molecule agonists or antagonists of the thyroid stimulating hormone receptor (TSHR) signaling pathway - wild type cell line counter screen (AID 1259384)
# Settings: HEK293 wild type, cAMP HTRF counter-screen; series mostly up to 92.4 µM
# Excerpt: U.S. Tox21 Program National Center for Advancing Translational Sciences [NCATS] NIH Chemical Genomics Center [NCGC] U.S. Environmental Protection Agency [EPA] National Institutes of Environmental Health Sciences [NIEHS] National Toxicology Program [NTP] U.S. Food and Drug Administration [FDA] Tox21 Assay Overview: TSHR is the receptor for thyrotropin (thyroid stimulating hormone or TSH), a member of the glycoprotein hormone family. TSH is released by the anterior pituitary gland and is the main regulator of thyroid gland growth and development. Upon binding circulating thyrotropin, a G-protein signal cascade activates adenylyl cyclase and […] cAMP concentration is increased. cAMP is a key second messenger involved extensively in cellular signal transduction pathways associated with the majority of G-protein coupled receptors (GPCRs). The activation of these GPCRs by neurotransmitters, lipids, nucleotides, peptides and hormones results in the activation or the inhibition of plasma membrane-bound adenylate cyclase through heterotrimeric G-proteins. A cell-based TSHR-Hek293 assay can be used to identify TSHR agonists. To eliminate the false positive compounds identified from screening a cell-based TSHR-Hek293 cell line, cAMP assay in a wild type Hek293 cells was used as a counter screening.
# Tox21 Assay Protocol Summary: Hek293 cells (wild type) were dispensed at 800 cells/4 uL/well in 1536-well white plates using a Multidrop dispenser. After the assay plates were incubated at a 37 C/5% CO2 incubator for 18 hrs, 23 nL of compounds dissolved in DMSO, positive controls or DMSO only was transferred to the assay plate by a pin tool, followed by 1 ul medium containing Ro20-1724. After 30 min of incubation at room temperature, 2.5 ul/well of cAMP-d2 and 2.5 ul/well of anti-cAMP-cryptate were added respectively into the assay plates using a Flying Reagent Dispenser. The plates were incubated at room temperature for 1 hr. The fluorescence intensity in the plates was measured using an Envision plate reader. Each test compound was measured at 15 concentrations and in triplicates.
row,Compound,outcome
1,CCCCN(CCCC)CCCC,inactive
2,C=CCOC(=O)c1ccccc1C(=O)OCC=C,inactive
3,c1ccc2scnc2c1,inactive
4,C=C(C)C(=O)OCCOCCOCCOC(=O)C(=C)C,inactive
5,CCCCCCCC(=O)OC,inactive
6,CN(C)CCC(c1ccc(Cl)cc1)c1ccccn1 (stereo not given),inactive
7,O=C(Oc1ccccc1)c1ccccc1,inactive
8,Oc1cccc2ccccc12,inactive
9,CCCCCCCCC/C=C/CC1CC(=O)OC1=O (stereo not given),inactive
10,CC(=O)Nc1cccc(O)c1,inactive
11,O=C1CCC(N2C(=O)c3ccccc3C2=O)C(=O)N1 (stereo not given),inactive
12,CC1CCC(C(C)C)C(O)C1 (stereo not given),inactive
13,Cc1cccnc1,inactive
14,NNc1nncc2ccccc12,inactive
15,COS(C)(=O)=O,inactive
16,CCCCCCCCCCCCc1ccccc1,inactive
17,COc1ccc(Nc2ccccc2)c(C)c1,inactive
18,C#C[C@]1(O)CC[C@H]2[C@@H]3CCC4=CC(=O)CC[C@@H]4[C@H]3CC[C@@]21C,inactive
19,CCCCC(CC)COC(=O)CCCCC(=O)OCC(CC)CCCC (stereo not given),inactive
20,O=C=NCCCCCCN=C=O,inactive

row,Compound,outcome
1,O=C(O)c1cc(=O)c2c(OCC(O)COc3cccc4oc(C(=O)O)cc(=O)c34)cccc2o1,inactive
2,CCC(O)OCCCOC (stereo not given),inactive
3,CCc1cccc(C)c1N,inactive
4,CC[C@H](C)C(=O)O[C@H]1C[C@@H](C)C=C2C=C[C@H](C)[C@H](CC[C@@H]3C[C@@H](O)CC(=O)O3)[C@H]21,inactive
5,ON=C1CCCCC1,inactive
6,COc1ccc(Cl)cc1C(=O)NCCc1ccc(S(=O)(=O)NC(=O)NC2CCCCC2)cc1,inactive
7,Cc1ccc(S(N)(=O)=O)cc1,inactive
8,OCCOCCN1CCN(C2=Nc3ccccc3Sc3ccccc32)CC1,inactive
9,CC(=O)c1ccccc1,inactive
10,Fc1ccc(Br)cc1,inactive
11,CCCCC(CC)COC(=O)C(C#N)=C(c1ccccc1)c1ccccc1 (stereo not given),inactive
12,CC(=O)Nc1ccccc1,inactive
13,Cc1ccc2oc(=O)ccc2c1,inactive
14,OCCOCCOCCO,inactive
15,O=c1[nH]c(=O)n([C@H]2CCCO2)cc1F,inactive
16,C=CCNC(N)=S,inactive
17,O=C(O)CCCCCCCCCCC(=O)O,inactive
18,CCCCCC1=CCCC1=O,inactive
19,CC(=O)CC(=O)Nc1ccccc1,inactive
20,CC(C)c1ccc(S(=O)(=O)O)cc1,inactive
